Measurements taken from PubChem BioAssay (NCI).
About 83,000 compounds went through this panel and 20% of them were active in at least one assay; those are over-represented in the sample as a whole.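 Single-concentration screen, 48 h exposure, 96-well plates. Endpoint: percent growth. Below 10 = active.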 A number with no mark means an inactive call. Activity calls are given as the source filed them.

Tests used:
Assay in all cases: NCI-60 one-dose screen, 48 h (100 = growth as untreated, 0 = no growth, -100 = all killed)
Details in all cases: 10 µM unless noted
SR leukemia = tested on: SR leukemia
RPMI-8226 leukemia = tested on: RPMI-8226 leukemia
OVCAR-5 ovarian = tested on: OVCAR-5 ovarian
OVCAR-4 ovarian = tested on: OVCAR-4 ovarian
SK-OV-3 ovarian = tested on: SK-OV-3 ovarian
IGROV1 ovarian = tested on: IGROV1 ovarian
OVCAR-3 ovarian = tested on: OVCAR-3 ovarian
HS 578T breast = tested on: HS 578T breast
NCI/ADR-RES ovarian = tested on: NCI/ADR-RES ovarian
T-47D breast = tested on: T-47D breast
BT-549 breast = tested on: BT-549 breast
MDA-MB-435 melanoma = tested on: MDA-MB-435 melanoma
SW-620 colon = tested on: SW-620 colon
MCF7 breast = tested on: MCF7 breast
HCT-116 colon = tested on: HCT-116 colon
HCC-2998 colon = tested on: HCC-2998 colon
KM12 colon = tested on: KM12 colon
OVCAR-8 ovarian = tested on: OVCAR-8 ovarian

Row | Structure (SMILES) | growth (SR leukemia) | growth (RPMI-8226 leukemia) | growth (OVCAR-5 ovarian) | growth (OVCAR-4 ovarian) | growth (SK-OV-3 ovarian) | growth (IGROV1 ovarian) | growth (OVCAR-3 ovarian) | growth (HS 578T breast) | growth (NCI/ADR-RES ovarian) | growth (T-47D breast) | growth (BT-549 breast) | growth (MDA-MB-435 melanoma) | growth (SW-620 colon) | growth (MCF7 breast) | growth (HCT-116 colon) | growth (HCC-2998 colon) | growth (KM12 colon) | growth (OVCAR-8 ovarian)
1 | Cn1cc(-c2nc(-c3c[nH]c4ccccc34)cs2)c2cccnc21 | 23% | 14.4% | 54.4% | 45.5% | 38.7% | 44.5% | 7.04% (active) | 38.6% | 20.4% | 0.223% (active) | 7.05% (active) | 1.86% (active) | 32% | 14.7% | 26.3% | 54.7% | 27.4% | 
2 | CCCN(CCC)CN(CCC)CCC | 101% | 99.9% | 102% | 117% | 102% | 111% | 92.1% | 98.8% | 105% | 102% | 91.4% | 99.4% | 103% | 93% | 95.7% | 104% | 101% | 
3 | Oc1cc(O)c2c(=S)cc(-c3ccc(Cl)cc3)oc2c1 | 36.1% | -4.71% (active) |  |  | 61.8% | 26.1% | 17.6% | 40.5% | 25.5% | 0.614% (active) | 38.4% | 25.9% | 41.5% | 6.22% (active) | 17.6% | 57.7% | 38.7% | 35%
4 | COc1ccc(CCN2CCCn3c2nc2ccccc2c3=O)cc1 | 24.8% | 29.9% |  | 41.9% | 53.7% | 40.3% | -4.64% (active) | 38.9% | 14.7% | 80.8% | 29.5% | -15.2% (active) | 27% | 16.8% |  | 8.36% (active) | 14.7% | 28.8%
5 | O=C1c2c[n+](Cc3ccccc3)ccc2-c2nc3ccccc3c3ccnc1c23 | -8.84% (active) | -25.2% (active) | -11% (active) | -38.7% (active) | -13% (active) | -46.1% (active) | -66.8% (active) | -18.8% (active) | 75.9% | -48.4% (active) | -30.7% (active) | -81.8% (active) | -12.9% (active) | -42.3% (active) | -31.5% (active) | -53% (active) | 2.73% (active) | 
6 | Cc1cc2cc3cc(C)c(N(C)C)cc3nc2cc1N(C)C | 25% | -0.205% (active) |  | 32.4% | 17.7% | -13.8% (active) | -25.5% (active) | 31.7% | 82.5% | 7.76% (active) | -11.6% (active) | 29.1% | 17.7% | 13.5% | 13.7% |  | 3.92% (active) | 22.5%
7 | CCCCCCCCCCCCNC(=O)[C@H]1CSC(c2ccc(OC)c(F)c2)N1 (some centres undefined) | -50.9% (active) | -53.3% (active) |  | -96.6% (active) | -98.1% (active) | -76% (active) | -91.9% (active) | -49.6% (active) | -60.4% (active) | -68.9% (active) | -84.3% (active) | -92% (active) | -70.4% (active) | -68.1% (active) | -88.7% (active) |  | -84.6% (active) | -51.1% (active)
8 | N#Cc1c(N)nc(N)nc1Nc1ccc(Br)cc1 | 102% | 97% | 115% | 94.5% | 108% | 47% | 97.6% | 70.1% | 104% | 71.4% | 86.2% | 104% | 105% | 61.6% | 137% | 110% | 93.9% | 
9 | O=c1c(/C=C/c2ccco2)nnc(SCCN2CCOCC2)n1/N=C/c1ccc([N+](=O)[O-])cc1 | 33.6% | 67% | 103% | 97.2% | 95% | 82.8% | 108% | 96.9% | 101% | 68.2% | 94.6% | 97.4% | 104% | 31% | 95% | 93.1% | 92% | 
